18 compounds from PubChem BioAssay (NCATS) can be followed below.

One assay has as its system CRL-7250. The experiment in a line: Cytotoxic Profiling of Annotated Libraries Using Quantitative High-Throughput Screening (AID 1296008). For max response: % is set by controls: 0 for no effect and ±100 for the full control effect. Note: potency is the fitted concentration of half-maximal effect. The following applies: Five cell lines viability, CellTiter-Glo ATP luminescence, 48-72 h; max response: active compounds read low. A digest of the protocol: (§1)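 Cells exposed to compounds for 48 or 72 hr at 37 degrees Celsius. Viability read as ATP-coupled luminescence with CellTiter-Glo after 10 min at room temperature.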

A further assay concerns HEK293. The description is as above. The settings on record: Five cell lines viability, CellTiter-Glo ATP luminescence, 48-72 h; max response: active compounds read low. The method, boiled down:
as §1

Assay [1] deals with HaCat. Described as above. The settings on record: Five cell lines viability, CellTiter-Glo ATP luminescence, 48-72 h; max response: active compounds read low. The method, boiled down: as §1
Another assay has as its system KB-3-1. The description is as above. The following applies: Five cell lines viability, CellTiter-Glo ATP luminescence, 48-72 h; max response: active compounds read low. The method, boiled down: as §1
A further assay relates to NIH3T3. Described as above. The following applies: Five cell lines viability, CellTiter-Glo ATP luminescence, 48-72 h; max response: active compounds read low. The method, boiled down:
as §1

In assay [2] the test system is HACAT. The experiment in a line: qHTS assay to identify novel small-molecules to repurpose for Merkel cell carcinoma treatment (AID 1296009). The following applies: MCC and control cell lines, CellTiter-Glo viability, 72 h; series mostly up to 44.8 µM. A digest of the protocol: (§2)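 Cells were incubated with compound for 72 hr at 37 degree celsius before CellTiter-Glo addition. Luminescence was normalized with no-cell wells as full cytotoxicity and DMSO as baseline.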

The subject of another assay is HEK293T. The description is as above. The settings on record: MCC and control cell lines, CellTiter-Glo viability, 72 h; at 44.8 µM (top of the series) unless noted. A digest of the protocol: as §2

Results filed as inconclusive are left out. The source holds several records for some structures; these can differ, active in one and inactive in another. A number with no mark means an inactive call. Active and inactive are the calls of the source. Calls come from the whole dose curve; as a rule, active = well fitted inhibition curve with a large enough effect; inconclusive = small, poorly fitted or top-dose-only effect; inactive = flat fitted curve, though single readings scatter.
Note: nearly all actives have a fitted effect of over 60% in size.

On to `O=C(O)CCCCCC[C@H]1C(=O)NC(=O)N1CC[C@@H](O)C1CCCCC1`, for which the max response with CRL-7250 is 3.98%; with HEK293, -1.93%; in the assay with NIH3T3 it was -5.35%. Besides, the outcome in the assay on HaCat [1] and in the assay with KB-3-1 was inactive. For the same compound, the Potency entry in the assay with HACAT [2] is “inactive”.
For `Cc1cc(OCc2nc(-c3ccccc3Cl)cs2)ccc1OCC(=O)O`, the max response is -3.46% in the assay on CRL-7250, -1.87% with HEK293 and 4.72% in the assay on NIH3T3. In addition, the result with HaCat [1] and in the assay with KB-3-1 was inactive. For the same compound, in the assay on HACAT [2], the Potency entry is “inactive”.
For `CCNC(=O)Nc1ncc(-c2cc(-c3c(C)cc(OC)cc3C)nc(-c3cnccn3)n2)s1`, the results for the max response with CRL-7250 and with KB-3-1 were -11.4% and 1.64%, respectively. Also, the compound was called inactive with HEK293, with HaCat [1] and in the assay on HEK293T. Besides, the Potency entry in the assay with HACAT [2] was “inactive”.
Take `CCCCCCOc1cc2c(cc1N(C)c1ncc(C(=O)O)cn1)C(C)(C)CCC2(C)C`: the values for the max response with CRL-7250 and in the assay with HEK293 were 4.99% and 3.1%, respectively. For the same compound, the compound was classed as inactive in the assay on HaCat [1] and in the assay on NIH3T3.
Take `COC(=O)C1=CO[C@@H](O[C@@H]2O[C@H](CO)[C@@H](O)[C@H](O)[C@H]2O)C2C1C(=O)C[C@H]2C` (some centres undefined): the max response with CRL-7250 was -1.68%; with HEK293, -7.74%; in the assay on NIH3T3 it was 2.63%. Moreover, the result in the assay on HaCat [1] and in the assay with KB-3-1 was inactive. Moreover, in the assay on HACAT [2], the Potency result was “inactive”.
In the case of `C[C@H]1Oc2cc(cnc2N)-c2c(nn(C)c2C#N)CN(C)C(=O)c2ccc(F)cc21`, the figures for the Potency in the assay on CRL-7250 and with NIH3T3 were 36.6 nM (active) and 13200 nM (active), respectively. Besides, the max response was -113% in the assay on HEK293, -103% with HaCat [1] and -87.5% with NIH3T3.
For `CC(=O)O[C@@H]1[C@H](O[C@@H]2O[C@@H](CO)[C@H](O)[C@H]2O)[C@@H](O[C@@H]2O[C@@H](C)[C@H](O[C@@H]3OC[C@@H](O)[C@H](O)[C@H]3O)[C@@H](O)[C@H]2O)[C@H](OC(=O)[C@]23CCC(C)(C)C[C@H]2C2=CCC4[C@@]5(C)CC[C@H](O[C@@H]6O[C@H](C(=O)O)[C@@H](O)[C@H](O)[C@H]6O[C@@H]6O[C@H](CO)[C@H](O)[C@H](O)[C@H]6O)[C@@](C)(C=O)C5CC[C@@]4(C)[C@]2(C)CC3)O[C@@H]1C` (some centres undefined), the result in the assay on CRL-7250 and in the assay on HaCat [1] was inactive. For the same compound, the max response with HEK293 was -1.69%; in the assay with KB-3-1, 5.7%; in the assay with NIH3T3 it was 4.82%. The outcome with HACAT [2] was “inactive [at 9.27 µM]”.
In the case of `COc1c2c(c(C)c3c1C(=O)OC3)OC1(C)CC(O)C34OC(OC)(CC(OC(C)=O)C3(C)C1C2)OC4(C)C` (centres undefined), the call in the assay on CRL-7250 and with HaCat [1] was inactive. For the same compound, the max response is -22.1% with HEK293, 1.81% in the assay with KB-3-1 and -0.676% in the assay with NIH3T3. Moreover, in the assay with HACAT [2], the Potency entry is “inactive”.
For the compound `C/C=C/C=C/C(O)=C1\C(=O)[C@]2(C)C3C(C(=O)CC/C=C/C)=C(O)C4(C)C1[C@]1(C)O[C@@]4(O)[C@@]3(C)O[C@@]12O`, the max response in the assay with CRL-7250 is -4.26%; in the assay on HEK293 it was -0.736%; with KB-3-1, 8.54%; in the assay with NIH3T3, 1.07%. The compound was called inactive with HaCat [1]. For the same compound, in the assay on HACAT [2], the Potency entry is “inactive”.
In the case of `O=C(N/N=C/c1ccc(O)c(O)c1)c1cc2ccccc2cc1O`, the max response with CRL-7250 was -27.6%; in the assay with HaCat [1], -0.414%; in the assay with KB-3-1, 7.95%. For the same compound, in the assay on HEK293, the compound was called inactive. The outcome with HEK293T is “inactive [at 17.4 µM]”.
For `OCC1OC(Oc2cc(O)cc(/C=C/c3ccc(O)cc3)c2)C(O)C(O)C1O` (centres undefined), the max response was -6.35% with CRL-7250, 2.65% in the assay on HEK293, 5.61% with KB-3-1 and -0.337% with NIH3T3. Also, in the assay with HaCat [1], the outcome was inactive. Moreover, the Potency entry in the assay on HACAT [2] is “inactive”.
With `CC(C)CCC[C@@H](C)[C@H]1CC[C@H]2[C@@H]3CC(=O)[C@H]4C[C@@H](O)CC[C@]4(C)[C@H]3CC[C@]12C`, the results for the max response with CRL-7250, in the assay on HEK293 and in the assay with KB-3-1 were -2.74%, -0.18% and -11.4%, respectively. For the same compound, the compound was classed as inactive in the assay on HaCat [1]. For the same compound, in the assay with HACAT [2], the Potency result was “inactive”.
As for `CCC1=CC2CN(C1)Cc1c([nH]c3ccccc13)[C@@](C(=O)OC)(c1cc3c(cc1OC)N(C)[C@H]1[C@@](O)(C(=O)OC)[C@H](OC(C)=O)[C@]4(CC)C=CCN5CC[C@]31[C@@H]54)C2` (some centres undefined), the Potency with CRL-7250 is 126 nM (active); in the assay on HEK293, 100 nM (active); in the assay with KB-3-1 it was 35.5 nM (active). Also, in the assay with HaCat [1], the result was inactive. In addition, the Potency entry in the assay with HACAT [2] was “inactive”.
As for `COC1/C=C/C(C)(O)C(SCC(N)C(=O)O)CC(=O)OC(C)C(C)CC/C=C/1C` (centres undefined), the max response was 1.64% in the assay with CRL-7250 and 0.268% in the assay with KB-3-1. The compound was called inactive with HEK293 and in the assay on HaCat [1]. In the assay on HACAT [2], the Potency result is “inactive”. Besides, in the assay with HEK293T, the outcome was “inactive [at 17.4 µM]”.
`CC(=O)OC/C=C(\C)C(CC1C(C)=C(OC(C)=O)C(=O)C2C(C)(C)C(O)CCC12C)OC(C)=O` (centres undefined): the max response was 1.57% in the assay on CRL-7250 and -0.0321% in the assay on HEK293. Also, the call with HaCat [1] and in the assay with KB-3-1 was inactive. Also, the Potency result with HACAT [2] was “inactive”.
For `c1ccc(-c2csc(N3CCOCC3)n2)cc1`, the max response in the assay on CRL-7250 was 1.19%; with HaCat [1], -7.34%; in the assay on KB-3-1, 8.26%. Moreover, the result in the assay with HEK293 and with HEK293T was inactive.
Consider `O=C1NC(Cc2c[nH]c3ccccc23)C(=O)NC1Cc1cnc[nH]1` (centres undefined), for which the call in the assay on CRL-7250, in the assay on HaCat [1] and in the assay with KB-3-1 was inactive. In addition, the results for the max response in the assay with HEK293 and in the assay with NIH3T3 were -5.57% and 3.67%, respectively. The Potency entry in the assay on HACAT [2] is “inactive”.
With `Cn1cc(-c2ccc3nnc(Sc4ccc5nn(C)cc5c4)n3n2)cn1`, the max response was -2.56% with CRL-7250 and -20.1% in the assay with HaCat [1]. Also, the result in the assay on HEK293, in the assay on KB-3-1 and with HEK293T was inactive.
